Measurements taken from the supplement of paper PMC3484114.
± gives the standard deviation.

System: OVCAR-3-derived ovarian cancer stem-like cells (spheroids)
Test: cell growth relative to untreated control; higher = more growth (less inhibition)
Conditions: 2.29 µM; 96 h
Method in brief: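 Stem-like cells derived from OVCAR-3 spheroids were dissociated with trypsin and seeded at 50,000 cells/mL in stem cell medium in ultra-low attachment 96-well plates, then preincubated for 24 h. Each compound was added at 2.29 uM to 4 replicate wells and left for 96 h at 37°C, 5% CO2. Viability came from TOX8 resazurin fluorescence (ex 560/em 590 nm) read after 4 h. Percent growth was expressed relative to untreated wells, after blank subtraction and removal of outliers by the Grubbs test.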

Row | SMILES | cell growth [%]
1 | Cc1ccccc1NC(=O)C(=O)C(C#N)c1ccccc1C (configuration not stated) | 7.3 ± 3.2
2 | CCCCOCc1cc(CN2CCN(C)CC2)c(O)c2ncccc12 | 85.3 ± 33
3 | CC(=O)NC(CC(C)C)C(=O)NC(Cc1ccccc1)C(=O)CCl (configuration not stated) | 88.6 ± 12
4 | CC(=O)O[C@]1(C(C)=O)CC[C@H]2[C@@H]3C[C@H](C)C4=CC(=O)C=C[C@]4(C)[C@@]3(F)[C@@H](O)C[C@@]21C | 130 ± 81
5 | CCCC(=O)OCC1OC(n2ccc(N)nc2=O)C(OC(=O)CCC)C1OC(=O)CCC (configuration not stated) | 31.7 ± 19
6 | COC(=O)C(=O)C(C(=O)C(=O)Nc1cc(C)ccc1C)c1nc2ccc(C(=O)c3ccccc3)cc2[nH]c1=O (configuration not stated) | 91.5 ± 15
7 | CC[C@@]1(O)C[C@H](O[C@H]2C[C@H](N(C)C)[C@H](O[C@H]3C[C@H](O)[C@H](O[C@H]4C[C@H](O)[C@H](O)[C@H](C)O4)[C@H](C)O3)[C@H](C)O2)c2c(cc3c(c2O)C(=O)c2c(O)ccc(O)c2C3=O)[C@H]1C(=O)OC | 78.9 ± 26
